The antibiotic and cytotoxicity screens of Wong et al. (2023)
Out of some 39,000 compounds screened, about 3,300 (8.5%) were called active. Shown is part of a subset that was picked to be rich in actives.

Tested on: HepG2
Assay: cytotoxicity call (relative viability < 0.9)
Details: 10 µM

| Structure (SMILES) | cytotoxicity call |
| --- | --- |
| COc1cccc(NC(=O)N[C@@H]2CC[C@H](CC(=O)N3CCOCC3)O[C@H]2CO)c1 | inactive |
| COc1ccc(C#Cc2cnc3c(c2)C(=O)N([C@H](C)CO)C[C@@H](C)[C@@H](CN(C)C(=O)CN(C)C)O3)cc1 | inactive |
| C[C@@H]1CN([C@H](C)CO)C(=O)c2cccc(NC(=O)CCCCCC(=O)Nc3ccccc3N)c2O[C@H]1CN(C)S(C)(=O)=O | inactive |
| CC(C)NC(=O)N(C)C[C@@H]1OCCCC[C@@H](C)Oc2ccc(NC(=O)Nc3ccc(C(F)(F)F)cc3)cc2C(=O)N([C@H](C)CO)C[C@@H]1C | inactive |
| COc1ccc(CN(C)C[C@@H]2OCCCC[C@@H](C)Oc3ccc(NC(=O)CCC(F)(F)F)cc3C(=O)N([C@@H](C)CO)C[C@@H]2C)cc1 | inactive |
| O=C1NC2=C(C(=O)OC2)[C@H](c2ccccc2)N1 | active |
| Cc1ccc(CN)cc1Cl | inactive |
| C=CC[C@@H](CC(=O)N(CCO)Cc1ccccc1)C(=O)N[C@@H](COC(=O)[C@H](CC=C)Cc1ccc(F)cc1)Cc1c[nH]c2ccccc12 | active |
| C[C@H]1CCCCO[C@@H](CN(C)Cc2ccc(C(F)(F)F)cc2)[C@@H](C)CN([C@@H](C)CO)C(=O)c2cc(NC(=O)Cc3ccccc3)ccc2O1 | inactive |
| C[C@@H]1CN([C@@H](C)CO)C(=O)c2cc(/C=C/c3ccccc3)cnc2O[C@@H]1CN(C)C(=O)CN1CCOCC1 | inactive |
| C[C@H]1CN([C@@H](C)CO)S(=O)(=O)c2ccc(C#CC(C)(C)O)cc2O[C@H]1CN(C)Cc1ccccc1 | inactive |
| CNC1C(OC2OC(CO)C(N)C(O)C2O)OC2CC(N)C(OC3C(N)CC(N)C(O)C3O)OC2C1O.O=S(=O)(O)O (configuration not stated) | inactive |
| C[C@@H]1CCCCO[C@@H](CN(C)Cc2ccc(Cl)c(Cl)c2)[C@@H](C)CN([C@@H](C)CO)C(=O)c2cc(NC(=O)Nc3ccc4c(c3)OCO4)ccc2O1 | active |
| C[C@@H]1CN([C@@H](C)CO)C(=O)c2cccc(NC(=O)c3nc4ccccc4s3)c2O[C@H]1CN(C)C(=O)Nc1cccc2ccccc12 | active |
| C[C@@H]1CCCCO[C@@H](CN(C)CC2CCCCC2)[C@H](C)CN([C@@H](C)CO)C(=O)c2cc(NC(=O)NC3CCCCC3)ccc2O1 | inactive |
| NNC(=O)c1ccncc1 | inactive |
| C[C@@H]1CN([C@H](C)CO)C(=O)c2cc(NC(=O)NC3CCCCC3)ccc2O[C@@H](C)CCCCO[C@@H]1CN(C)Cc1ccc(Cl)c(Cl)c1 | inactive |
| C[C@@H]1CN([C@@H](C)CO)C(=O)c2cc(NC(=O)Cc3cn(C)c4ccccc34)ccc2O[C@H]1CN(C)CC1CCCCC1 | inactive |
| C[C@H]1CN([C@@H](C)CO)C(=O)c2cc(NC(=O)Cc3ccccc3)ccc2O[C@H]1CN(C)Cc1ccc(-c2ccccc2)cc1 | inactive |
| C[C@@H]1CN([C@H](C)CO)C(=O)c2cccc(NC(=O)c3ccc(-c4nccs4)cc3)c2O[C@@H]1CN(C)Cc1ccc(C(=O)O)cc1 | inactive |
| C[C@H]1CCCCO[C@H](CN(C)Cc2ccc(C(F)(F)F)cc2)[C@@H](C)CN([C@@H](C)CO)C(=O)c2cc(NC(=O)Nc3ccc4c(c3)OCO4)ccc2O1 | active |

| Structure (SMILES) | cytotoxicity call |
| --- | --- |
| COc1ccccc1[C@@H](NC(=O)C1CCN(Cc2ccc(Oc3ccccc3)cc2)CC1)c1ccccn1 | inactive |
| COc1ccc(NC(=O)Nc2ccc3c(c2)C(=O)N([C@H](C)CO)C[C@H](C)[C@@H](CN(C)Cc2ccc(C(F)(F)F)cc2)OCCCC[C@H](C)O3)cc1 | inactive |
| COc1ccc(CN(C)C[C@@H]2OCCCC[C@@H](C)Oc3ccc(NC(=O)Nc4ccccc4)cc3C(=O)N([C@@H](C)CO)C[C@@H]2C)cc1 | inactive |
| C[C@@H]1CN([C@H](C)CO)C(=O)c2cccc(NS(=O)(=O)c3cccs3)c2O[C@@H]1CN(C)Cc1ccncc1 | inactive |
| C[C@H](CO)N1C[C@H](C)[C@@H](CN(C)S(=O)(=O)c2cn(C)cn2)Oc2c(NS(=O)(=O)c3ccc(Cl)cc3)cccc2C1=O | inactive |
| COc1cc(C(=O)NC2CCN(C)CC2)ccc1Nc1ncc2c(n1)N(C1CCC(O)CC1)CCC(=O)N2C (configuration not stated) | inactive |
| COCC#Cc1ccc2c(c1)O[C@H](CN(C)C(=O)C1CCCCC1)[C@H](C)CN([C@@H](C)CO)S2(=O)=O | inactive |
| Cc1noc(C)c1NC(=O)N(C)C[C@@H]1OCCCC[C@H](C)Oc2ccc(NS(=O)(=O)c3ccc(F)cc3)cc2C(=O)N([C@@H](C)CO)C[C@@H]1C | inactive |
| C[C@H]1CCCCO[C@@H](CN(C)C(=O)Nc2ccccc2)[C@@H](C)CN([C@@H](C)CO)C(=O)c2cc(NC(=O)Nc3ccccc3)ccc2O1 | inactive |
| C[C@H]1CN([C@@H](C)CO)C(=O)Cc2cc(NC(=O)Nc3cccc4ccccc34)ccc2O[C@H]1CN(C)S(=O)(=O)c1ccc(F)cc1 | inactive |
| C[C@H](CO)N1C[C@H](C)[C@@H](CN(C)C(=O)Nc2cccc3ccccc23)OCCCC[C@H](C)Oc2ccc(NS(=O)(=O)c3cccs3)cc2C1=O | active |
| COc1ccc(C#Cc2cnc3c(c2)C(=O)N([C@H](C)CO)C[C@H](C)[C@H](CN(C)C(=O)NC(C)C)O3)cc1OC | inactive |
| CC[C@@H]1OC(=O)C[C@@H](O)[C@H](C)[C@@H](O[C@@H]2O[C@H](C)[C@@H](O)[C@H](N(C)C)[C@H]2O)[C@@H](CCN2C[C@H](C)C[C@H](C)C2)C[C@@H](C)C(=O)/C=C/C(C)=C\[C@@H]1CO[C@@H]1O[C@H](C)[C@@H](O)[C@@H](OC)[C@H]1OC | inactive |
| O=C(C[C@@H]1CC=CCC[C@@H](Cc2ccc(F)cc2)C(=O)OC[C@H](Cc2c[nH]c3ccccc23)NC1=O)N[C@@H](CO)Cc1ccccc1 | active |
| N[C@@H](Cn1ccc(=O)c(O)c1)C(=O)O | inactive |
| C[n+]1ccc(/C2=C3\C=CC(=N3)/C(c3cc[n+](C)cc3)=c3/cc/c4[n]3[Fe][n]3c2ccc3/C(c2cc[n+](C)cc2)=C2/C=CC(=N2)\C=4c2cc[n+](C)cc2)cc1 | active |
| COc1ccc(-c2nc(-c3ccc(C)cc3C)cs2)cc1 | inactive |
| CC[C@@H](C)n1ncn(-c2ccc(N3CCN(c4ccc(OC[C@H]5CO[C@](Cn6cncn6)(c6ccc(Cl)cc6Cl)O5)cc4)CC3)cc2)c1=O | active |
| C[C@H](CO)N1C[C@H](C)[C@@H](CN(C)S(=O)(=O)c2cn(C)cn2)OCCCC[C@H](C)Oc2ccc(NC(=O)CCCN(C)C)cc2C1=O | inactive |
| CCCNC(=O)N1C[C@H](C)[C@@H](OC)CN(C)C(=O)c2cc(NS(=O)(=O)CC(F)(F)F)ccc2OC[C@H]1C | inactive |
| C[C@@H]1CN([C@H](C)CO)C(=O)c2cccc(NC(=O)c3ccncc3)c2O[C@H]1CN(C)S(=O)(=O)c1ccc(F)cc1 | inactive |

| Structure (SMILES) | cytotoxicity call |
| --- | --- |
| C[C@@H]1CN([C@H](C)CO)S(=O)(=O)c2ccc(C#CC3CCCC3)cc2O[C@H]1CN(C)Cc1cncnc1 | inactive |
| C[C@H]1CN([C@@H](C)CO)C(=O)c2cc(NC(=O)Cc3ccccc3)ccc2O[C@@H]1CN(C)Cc1ccc(-c2ccccc2)cc1 | active |
| CC(C)NC(=O)N(C)C[C@H]1Oc2c(NS(=O)(=O)c3ccccc3)cccc2C(=O)N([C@H](C)CO)C[C@H]1C | active |
| C[C@@H]1CN([C@H](C)CO)C(=O)c2cc(NC(=O)Nc3ccc(C(F)(F)F)cc3)ccc2O[C@@H]1CN(C)S(=O)(=O)c1ccc(F)cc1 | active |
| C[C@H](NC(=O)N(C)C[C@H]1OCc2ccccc2-c2ccccc2C(=O)N([C@H](C)CO)C[C@@H]1C)c1ccccc1 | inactive |
| C[C@@H]1CN([C@@H](C)CO)S(=O)(=O)c2ccc(C#C[C@@H](C)O)cc2O[C@@H]1CN(C)C(=O)Nc1ccccc1 | inactive |
| Cc1ccc(S(=O)(=O)Nc2ccc3c(c2)CC(=O)N([C@H](C)CO)C[C@H](C)[C@@H](CN(C)S(=O)(=O)c2c(C)noc2C)O3)cc1 | inactive |
| Cc1noc(C)c1NC(=O)Nc1ccc2c(c1)C(=O)N([C@H](C)CO)C[C@@H](C)[C@H](CN(C)C(=O)Nc1ccccc1)OCCCC[C@@H](C)O2 | inactive |
| O=C1C=CC(=O)N1 | active |
| C[C@@H]1CN([C@@H](C)CO)C(=O)Cc2cc(NC(=O)NC3CCCCC3)ccc2O[C@H]1CN(C)Cc1ccc(C(F)(F)F)cc1 | inactive |
| COc1ccc2c3c([nH]c2c1)[C@@H](CO)N(CC1CCCC1)C[C@]13CCN(CC1)C(=O)Nc1cccc(c1)F | inactive |
| COc1ccc(C(=O)Nc2ccc(CN3C(=O)[C@@]4(O[C@@H](CC(=O)N(CCO)Cc5ccccc5)[C@H]([Si](C)(C)c5ccc(OC)cc5)[C@H]4C)c4ccccc43)cc2)cc1 | inactive |
| Cc1noc(C)c1S(=O)(=O)Nc1ccc2c(c1)C(=O)N([C@@H](C)CO)C[C@@H](C)[C@H](CN(C)Cc1ccccc1)OCCCC[C@H](C)O2 | inactive |
| CC1(C)C(=O)C=CC2(C)C1CC(=O)C1(C)C2CCC2(C)C(c3ccoc3)OC(=O)C3OC321 (configuration not stated) | active |
| C[C@@H]1CN([C@H](C)CO)C(=O)c2cc(NS(=O)(=O)c3ccccc3)ccc2O[C@@H](C)CCCCO[C@@H]1CN(C)Cc1ccc2c(c1)OCO2 | active |
| Cc1ccc(S(=O)(=O)N(C)C[C@@H]2OCCCC[C@@H](C)Oc3ccc(NC(=O)Nc4ccccc4)cc3C(=O)N([C@@H](C)CO)C[C@H]2C)cc1 | active |
| C[C@H](CO)N1C[C@H](C)[C@H](CN(C)Cc2ccc(Oc3ccccc3)cc2)Oc2c(NC(=O)CCCCCC(=O)Nc3ccccc3N)cccc2C1=O | inactive |
| COc1ccc2cc1Oc1ccc(cc1)CC1c3cc(c(OC)cc3CCN1C)Oc1c(OC)c(OC)cc3c1C(C2)N(C)CC3 (configuration not stated) | inactive |
| COc1ccc(CN(C)C[C@H]2OCCCC[C@@H](C)Oc3ccc(NC(=O)NC4CCCCC4)cc3C(=O)N([C@@H](C)CO)C[C@H]2C)cc1 | inactive |
| C[C@H](CO)N1C[C@H](C)[C@@H](CN(C)CC2CCCCC2)Oc2c(NC(=O)Nc3ccccc3)cccc2C1=O | inactive |
